# Test results from patent US20240200044, “EVOLUTION OF TALENS” (President and Fellows of Harvard College, published 2024).
# Molecular target: CBX8-directed TALE-omega K59E (synthetic construct, UniProt Q56830 SEQ:41-724, K59E)
# Experiment: one_hybrid; versus canonical CBX8 TALE
# Conditions: tags: N-terminal FLAG-NLS, C-terminal RNAP omega; dsDNA, one strand shown
sequence,measurement,value
TTCAGGAGGGCTTCGGC,binding signal,2 fold decrease
